Source: publication PMC11006913
Residue numbers refer to the chain shown, from its start.

Assays:
Assay in all cases: PBM; 200 nM protein, PBS
Conditions in all cases: dsDNA, one strand shown
HOXB4 [1] = target: HOXB4 (Homo sapiens, UniProt P17483 148-234)
VENTX [2] = target: T1, VENTX (Homo sapiens, UniProt O95231 78-163, R121Q)
T1 sequence: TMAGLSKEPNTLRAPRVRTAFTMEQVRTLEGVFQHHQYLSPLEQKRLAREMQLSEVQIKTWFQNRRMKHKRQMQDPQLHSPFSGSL

HOXA4 [3] = target: HOXA4 (Homo sapiens, UniProt Q00056 201-287, W262R)
Chain of HOXA4 (Homo sapiens, UniProt Q00056 201-287, W262R) (Q00056 201-287 W262R): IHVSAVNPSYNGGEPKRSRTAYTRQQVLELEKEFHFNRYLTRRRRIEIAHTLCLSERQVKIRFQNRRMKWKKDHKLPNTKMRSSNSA

PRRX1 [4] = target: PRRX1 (Homo sapiens, UniProt P54821 80-166, F113S)
Chain of PRRX1 (Homo sapiens, UniProt P54821 80-166, F113S) (P54821 80-166 F113S): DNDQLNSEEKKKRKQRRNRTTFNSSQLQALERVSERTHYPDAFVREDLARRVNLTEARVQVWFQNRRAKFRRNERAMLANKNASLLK

VENTX [5] = target: T2, VENTX (Homo sapiens, UniProt O95231 78-163, Y115F)
T2 sequence: T1 sequence with Y38F, Q44R

HOXB6 = HOXB6 (Homo sapiens, UniProt P17509 132-218, K202E)
Chain of HOXB6 (P17509 132-218 K202E): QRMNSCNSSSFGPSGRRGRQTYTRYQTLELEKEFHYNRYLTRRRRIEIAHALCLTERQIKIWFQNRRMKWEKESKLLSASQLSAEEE

HOXA2 = HOXA2 (Homo sapiens, UniProt O43364 129-215, R185T)
Chain of HOXA2 (O43364 129-215 R185T): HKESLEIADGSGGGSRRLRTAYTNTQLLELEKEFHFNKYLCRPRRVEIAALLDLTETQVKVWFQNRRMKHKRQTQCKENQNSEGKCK

HOXA4 [6] = target: HOXA4 (Homo sapiens, UniProt Q00056 201-287, R217L)
Chain of HOXA4 (Homo sapiens, UniProt Q00056 201-287, R217L) (Q00056 201-287 R217L): as the sequence (Q00056 201-287 W262R) above, with R17L, R62W counted along it

HOXB4 [7] = target: HOXB4 (Homo sapiens, UniProt P17483 148-234, V174I)
Chain of HOXB4 (Homo sapiens, UniProt P17483 148-234, V174I) (P17483 148-234 V174I): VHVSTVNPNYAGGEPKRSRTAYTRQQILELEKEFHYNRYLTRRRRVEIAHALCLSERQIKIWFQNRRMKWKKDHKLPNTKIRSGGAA

MSX2 [8] = target: MSX2 (Homo sapiens, UniProt P35548 130-214, R199I)
Chain of MSX2 (Homo sapiens, UniProt P35548 130-214, R199I) (P35548 130-214 R199I): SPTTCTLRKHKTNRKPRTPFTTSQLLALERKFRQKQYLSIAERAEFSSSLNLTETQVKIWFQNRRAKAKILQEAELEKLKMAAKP

PAX4 [9] = target: T3, PAX4 (Homo sapiens, UniProt O43316 9-242, R200Q)
T3 sequence: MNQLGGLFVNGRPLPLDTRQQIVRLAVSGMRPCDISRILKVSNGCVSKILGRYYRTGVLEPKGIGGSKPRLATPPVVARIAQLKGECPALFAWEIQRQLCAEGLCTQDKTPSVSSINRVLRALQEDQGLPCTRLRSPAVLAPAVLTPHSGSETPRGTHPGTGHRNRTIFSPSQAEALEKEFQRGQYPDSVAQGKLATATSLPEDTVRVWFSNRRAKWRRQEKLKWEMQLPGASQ

PAX4 [10] = target: T4, PAX4 (Homo sapiens, UniProt O43316 9-242, F177V)
T4 sequence: T3 sequence with F169V, Q192R

HOXA4 [11] = target: HOXA4 (Homo sapiens, UniProt Q00056 201-287)
Chain of HOXA4 (Homo sapiens, UniProt Q00056 201-287) (Q00056 201-287): as the sequence (Q00056 201-287 W262R) above, with R62W counted along it

MSX2 [12] = target: MSX2 (Homo sapiens, UniProt P35548 130-214)
Chain of MSX2 (Homo sapiens, UniProt P35548 130-214) (P35548 130-214): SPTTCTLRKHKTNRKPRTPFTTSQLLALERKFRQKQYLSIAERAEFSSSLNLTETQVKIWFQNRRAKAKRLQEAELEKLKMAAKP

PAX4 [13] = target: T5, PAX4 (Homo sapiens, UniProt O43316 9-242, F177Y)
T5 sequence: T3 sequence with F169Y, Q192R

MSX2 [14] = target: MSX2 (Homo sapiens, UniProt P35548 130-214, F161Y)
Chain of MSX2 (Homo sapiens, UniProt P35548 130-214, F161Y) (P35548 130-214 F161Y): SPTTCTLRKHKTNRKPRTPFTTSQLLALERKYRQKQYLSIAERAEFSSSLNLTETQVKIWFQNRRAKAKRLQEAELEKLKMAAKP

VAX1 [15] = target: VAX1 (Homo sapiens, UniProt Q5SQQ9 86-172, T142I)
Chain of VAX1 (Homo sapiens, UniProt Q5SQQ9 86-172, T142I) (Q5SQQ9 86-172 T142I): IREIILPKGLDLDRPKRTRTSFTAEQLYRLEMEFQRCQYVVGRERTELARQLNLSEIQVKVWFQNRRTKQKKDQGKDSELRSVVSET

HOXA4 [16] = target: HOXA4 (Homo sapiens, UniProt Q00056 201-287, W262F)
Chain of HOXA4 (Homo sapiens, UniProt Q00056 201-287, W262F) (Q00056 201-287 W262F): as the sequence (Q00056 201-287 W262R) above, with R62F counted along it

PRRX1 [17] = target: PRRX1 (Homo sapiens, UniProt P54821 80-166)
Chain of PRRX1 (Homo sapiens, UniProt P54821 80-166) (P54821 80-166): as the sequence (P54821 80-166 F113S) above, with S34F counted along it

VAX1 [18] = target: VAX1 (Homo sapiens, UniProt Q5SQQ9 86-172, K157R)
Chain of VAX1 (Homo sapiens, UniProt Q5SQQ9 86-172, K157R) (Q5SQQ9 86-172 K157R): as the sequence (Q5SQQ9 86-172 T142I) above, with I57T, K72R counted along it

Chain of HOXB4 (Homo sapiens, UniProt P17483 148-234) (P17483 148-234): as the sequence (P17483 148-234 V174I) above, with I27V counted along it

| Sequence | binding signal (HOXB4 [1]) | binding signal (VENTX [2]) | binding signal (HOXA4 [3]) | binding signal (PRRX1 [4]) | binding signal (VENTX [5]) | binding signal (HOXB6) | binding signal (HOXA2) | binding signal (HOXA4 [6]) | binding signal (HOXB4 [7]) | binding signal (MSX2 [8]) | binding signal (PAX4 [9]) | binding signal (PAX4 [10]) | binding signal (HOXA4 [11]) | binding signal (MSX2 [12]) | binding signal (PAX4 [13]) | binding signal (MSX2 [14]) | binding signal (VAX1 [15]) | binding signal (HOXA4 [16]) | binding signal (PRRX1 [17]) | binding signal (VAX1 [18]) |
| --- | --- | --- | --- | --- | --- | --- | --- | --- | --- | --- | --- | --- | --- | --- | --- | --- | --- | --- | --- | --- |
| AATAATTA | 13.5 upbm affinity estimate (log intensity, higher = more binding, comparable within an allelic series) | 12 upbm affinity estimate (log intensity, higher = more binding, comparable within an allelic series) | 10.9 upbm affinity estimate (log intensity, higher = more binding, comparable within an allelic series) | 11.7 upbm affinity estimate (log intensity, higher = more binding, comparable within an allelic series) | 11.8 upbm affinity estimate (log intensity, higher = more binding, comparable within an allelic series) | 10.2 upbm affinity estimate (log intensity, higher = more binding, comparable within an allelic series) | 13.5 upbm affinity estimate (log intensity, higher = more binding, comparable within an allelic series) | 12.7 upbm affinity estimate (log intensity, higher = more binding, comparable within an allelic series) | 14.2 upbm affinity estimate (log intensity, higher = more binding, comparable within an allelic series) | 13.1 upbm affinity estimate (log intensity, higher = more binding, comparable within an allelic series) | 12.2 upbm affinity estimate (log intensity, higher = more binding, comparable within an allelic series) | 10.8 upbm affinity estimate (log intensity, higher = more binding, comparable within an allelic series) | 14.2 upbm affinity estimate (log intensity, higher = more binding, comparable within an allelic series) | 14 upbm affinity estimate (log intensity, higher = more binding, comparable within an allelic series) | 11.1 upbm affinity estimate (log intensity, higher = more binding, comparable within an allelic series) | 13.6 upbm affinity estimate (log intensity, higher = more binding, comparable within an allelic series) | 13.4 upbm affinity estimate (log intensity, higher = more binding, comparable within an allelic series) | 12.2 upbm affinity estimate (log intensity, higher = more binding, comparable within an allelic series) | 13.5 upbm affinity estimate (log intensity, higher = more binding, comparable within an allelic series) | 13.4 upbm affinity estimate (log intensity, higher = more binding, comparable within an allelic series) |
| TTAATTAA | 13.5 upbm affinity estimate (log intensity, higher = more binding, comparable within an allelic series) | 12.4 upbm affinity estimate (log intensity, higher = more binding, comparable within an allelic series) | 11 upbm affinity estimate (log intensity, higher = more binding, comparable within an allelic series) | 12.1 upbm affinity estimate (log intensity, higher = more binding, comparable within an allelic series) | 12.1 upbm affinity estimate (log intensity, higher = more binding, comparable within an allelic series) | 10.3 upbm affinity estimate (log intensity, higher = more binding, comparable within an allelic series) | 13.7 upbm affinity estimate (log intensity, higher = more binding, comparable within an allelic series) | 13.2 upbm affinity estimate (log intensity, higher = more binding, comparable within an allelic series) | 14.2 upbm affinity estimate (log intensity, higher = more binding, comparable within an allelic series) | 13.1 upbm affinity estimate (log intensity, higher = more binding, comparable within an allelic series) | 12.6 upbm affinity estimate (log intensity, higher = more binding, comparable within an allelic series) | 11.2 upbm affinity estimate (log intensity, higher = more binding, comparable within an allelic series) | 14.3 upbm affinity estimate (log intensity, higher = more binding, comparable within an allelic series) | 13.9 upbm affinity estimate (log intensity, higher = more binding, comparable within an allelic series) | 11.6 upbm affinity estimate (log intensity, higher = more binding, comparable within an allelic series) | 13.5 upbm affinity estimate (log intensity, higher = more binding, comparable within an allelic series) | 13.6 upbm affinity estimate (log intensity, higher = more binding, comparable within an allelic series) | 13.1 upbm affinity estimate (log intensity, higher = more binding, comparable within an allelic series) | 13.7 upbm affinity estimate (log intensity, higher = more binding, comparable within an allelic series) | 13.5 upbm affinity estimate (log intensity, higher = more binding, comparable within an allelic series) |
| CATAATTA | 13.6 upbm affinity estimate (log intensity, higher = more binding, comparable within an allelic series) | 12 upbm affinity estimate (log intensity, higher = more binding, comparable within an allelic series) | 10.9 upbm affinity estimate (log intensity, higher = more binding, comparable within an allelic series) | 11.6 upbm affinity estimate (log intensity, higher = more binding, comparable within an allelic series) | 11.9 upbm affinity estimate (log intensity, higher = more binding, comparable within an allelic series) | 10.2 upbm affinity estimate (log intensity, higher = more binding, comparable within an allelic series) | 13.6 upbm affinity estimate (log intensity, higher = more binding, comparable within an allelic series) | 12.7 upbm affinity estimate (log intensity, higher = more binding, comparable within an allelic series) | 14.4 upbm affinity estimate (log intensity, higher = more binding, comparable within an allelic series) | 12.8 upbm affinity estimate (log intensity, higher = more binding, comparable within an allelic series) | 12.1 upbm affinity estimate (log intensity, higher = more binding, comparable within an allelic series) | 11 upbm affinity estimate (log intensity, higher = more binding, comparable within an allelic series) | 14.3 upbm affinity estimate (log intensity, higher = more binding, comparable within an allelic series) | 13.9 upbm affinity estimate (log intensity, higher = more binding, comparable within an allelic series) | 11.3 upbm affinity estimate (log intensity, higher = more binding, comparable within an allelic series) | 13.5 upbm affinity estimate (log intensity, higher = more binding, comparable within an allelic series) | 13.6 upbm affinity estimate (log intensity, higher = more binding, comparable within an allelic series) | 12.2 upbm affinity estimate (log intensity, higher = more binding, comparable within an allelic series) | 13.6 upbm affinity estimate (log intensity, higher = more binding, comparable within an allelic series) | 13.7 upbm affinity estimate (log intensity, higher = more binding, comparable within an allelic series) |
| CTTAATTA | 13.5 upbm affinity estimate (log intensity, higher = more binding, comparable within an allelic series) | 12.5 upbm affinity estimate (log intensity, higher = more binding, comparable within an allelic series) | 11 upbm affinity estimate (log intensity, higher = more binding, comparable within an allelic series) | 12 upbm affinity estimate (log intensity, higher = more binding, comparable within an allelic series) | 12.3 upbm affinity estimate (log intensity, higher = more binding, comparable within an allelic series) | 10.3 upbm affinity estimate (log intensity, higher = more binding, comparable within an allelic series) | 13.8 upbm affinity estimate (log intensity, higher = more binding, comparable within an allelic series) | 13.1 upbm affinity estimate (log intensity, higher = more binding, comparable within an allelic series) | 14.2 upbm affinity estimate (log intensity, higher = more binding, comparable within an allelic series) | 13.1 upbm affinity estimate (log intensity, higher = more binding, comparable within an allelic series) | 12.6 upbm affinity estimate (log intensity, higher = more binding, comparable within an allelic series) | 11 upbm affinity estimate (log intensity, higher = more binding, comparable within an allelic series) | 14.3 upbm affinity estimate (log intensity, higher = more binding, comparable within an allelic series) | 14 upbm affinity estimate (log intensity, higher = more binding, comparable within an allelic series) | 11.5 upbm affinity estimate (log intensity, higher = more binding, comparable within an allelic series) | 13.6 upbm affinity estimate (log intensity, higher = more binding, comparable within an allelic series) | 13.9 upbm affinity estimate (log intensity, higher = more binding, comparable within an allelic series) | 13 upbm affinity estimate (log intensity, higher = more binding, comparable within an allelic series) | 13.6 upbm affinity estimate (log intensity, higher = more binding, comparable within an allelic series) | 13.8 upbm affinity estimate (log intensity, higher = more binding, comparable within an allelic series) |
